The structures appear in SMILES notation. Screen size: about 220,000 compounds; about 2,400 (1.1%) were called active. The entries come from a sample that favours actives as a whole. Unmarked numbers belong to inactive results.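 Rule for the calls: active = inhibition above the campaign mean plus 3 SD over all tested compounds (cut at about 24% in these data); inactive = the rest.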

A word on the inhibition: it is the change of the read-out against control, counted positive when it falls.

This experiment is described as follows: viability loss in Ba/F3 EpoR-JAK2V617F cells – cell-based, luminescence, JAK2V617F inhibitor project, primary screen (AID 1446).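 Note: cytokine-independent growth of Ba/F3 cells driven by EpoR plus mutant JAK2; 0% = DMSO-treated cells and 100% = JAK inhibitor I control.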 Conditions: ATP luminescence, at 5.6 µM, active compounds read high.
Take `CN(C)CC1Oc2ccccc2OC1(O)c1ccccc1` (stereo not given): the inhibition is 91.1% (active).
Consider `O=C1NC(=O)N(CCc2ccc(F)cc2)C(=O)/C1=C/C=C/c1ccccc1`, for which the inhibition was 1.28%.
Turning to `O=c1[nH]c(=O)n(CCc2ccc(F)cc2)c(O)c1/C=N/N1CCCCC1`, the inhibition was -0.8%.
In the case of `CCCCCCCCCCCCn1ccc(=N)cc1` it was 98.4% (active); in that of `CC1=C2C(=O)C3C(CC=C4CC(OC5OC(O)C(O)C(O)C5CO)CCC43C)C2CCC12OC1CC(C)CNC1C2C` (stereo not given), 0.84%.
Then `CCOP(=O)(OCC)C(NC(=O)NC)C(N)=O` (stereo not given), with 3.57%; and `O=c1[nH]c(=O)n(CCc2ccccc2)c(O)c1/C=N/N1CCOCC1`, with -2.98%; and `CCOc1ccc(-c2cc(C)[n+](CCN(CC)CC)c(-c3ccc(OCC)cc3)c2)cc1`, with 98.2% (active).
Then `CNC(=O)O/N=C(\N)Cc1csc2ccc(Cl)cc12`, with 1.27%.
`COc1cc(OC)cc(C2(C#N)CCN(C)CC2)c1`: the inhibition was -0.42%.
`CN1CCN(/N=C/c2c[nH]c3ccccc23)CC1`: the inhibition was -2.46%.
Then `CCOP(=O)(OCC)C(NC(=O)c1ccc(OC)cc1)C(Cl)(Cl)Cl` (stereo not given), with 1.2%; and `CC1=CC(=Cc2sc3ccccc3[n+]2C)C=C(C)O1`, with 101% (active); and `CC1=C(C(=O)Nc2ccccc2)S(=O)(=O)CCO1`, with -1.56%.
As for `O=C(O)COc1ccccc1/C=C1\C(=O)NC(=O)N(CCC2=CCCCC2)C1=O`, the inhibition was -1.88%.
With `COc1ccc(-n2c(-c3ccccc3)nc3ccccc3c2=O)cc1`, the inhibition was 0.29%.
Then `CC1(C)Cc2c(C#N)c(N3CCNCC3)nc(-c3ccco3)c2CS1`, with 1.65%; and `O=c1[nH]c(=O)n(-c2ccc(F)cc2)c(O)c1C=NCCN1CCCCC1`, with 0.16%; and `Cn1c(O)c(C(=Nc2ccc(F)cc2)c2ccccc2)c(=O)n(C)c1=O`, with -3.28%.
In the case of `CSc1nc2ccc(C)cc2c(=O)n1-c1cccnc1` it was 3.49%; in that of `O=c1[nH]c(CN2CC=C(c3ccccc3)CC2)nc2scc(-c3cccs3)c12`, -4.83%.
Regarding `CCOc1cccc(=NC2CCCCC2)c2c(C)[nH]c(C)c12`, the inhibition is 34% (active).
In the case of `Cc1ccc(CN2CCCC(C(=O)c3ccc4c(c3)OCO4)C2)cc1C` (stereo not given) it was -3.5%.
Then `CCCCC(=O)N/N=C/c1c(O)n(CCC2=CCCCC2)c(=O)[nH]c1=O`, with -0.19%; and `Cc1cccc(NC(=O)OC2CN3CCC2CC3)c1` (stereo not given), with 2.6%.

These data come from PubChem BioAssay AID1446 (The Scripps Research Institute Molecular Screening Center, 2008).
